Experimental data reported in PubChem BioAssay (EPA / NIEHS).
Results filed as inconclusive are left out. Calls of active or inactive are those of the source. Rule for the calls: active = hit-call score of the fitted dose curve at least 0.9, where 1 is the maximum; inconclusive = response in the unintended direction; inactive = score below 0.9.

Assay: CCTE_Simmons_MITO_viability: CellTiter-Glo Viability Assessment for CCTE's HepG2 Seahorse XF Respirometric Screening Assay [post-hoc], Simmons Lab (AID 2284007);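 for AC50: cells exposed to chemical for 90 min before the ATP read; actives lower ATP signal relative to DMSO baseline meaning reduced viability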
Protocol: CCTE_Simmons_MITO is cell-based, respirometric assay using HepG2 cells and a Seahorse XF Analyzer to measure oxygen consumption rates over four temporal phases spanning a total of 72 minutes: pre-injection (pre-treatment), basal (following test compound injection), maximal (following FCCP uncoupler injection), and inhibited (following rotenone/antimycin A injection)CCTE_Simmons_MITO_viability is one of 4 assay components measured from the CCTE_Simmons_MITO assay. It is designed to make measurements of ATP content, a form of viability reporter, as detected with bioluminescence signals by Luciferase-coupled ATP quantitation technology. Data from the assay component CCTE_Simmons_MITO_viability was analyzed at the endpoint, CCTE_Simmons_MITO_viability, in the positive analysis fitting direction relative to DMSO as the negative control and baseline of activity. Using a type of viability reporter, measures of ATP content for loss-of-signal activity can be used to understand the viability. To generalize the intended target to other relatable targets, this assay endpoint is annotated to the cell cycle intended target family, where the subfamily is cytotoxicity.
Test chemicals were administered as a titrated series of 7 concentrations from 125 nM up to 100 uM [final] for 90 minutes prior to single endpoint detection. Three biological replicates of technical singles were run for every chemical concentration tested. Dimethylsulfoxide [DMSO] was used as the vehicle control. Dichlone [DCNQ] was used as the positive control and was administered as a titrated series of 8 concentrations from 10 nM up to 100 uM [final].
In the case of CC(C)(c1ccccc1)c1ccc(O)cc1, the outcome is reported as “inactive”. With CC(C)(O)C(=O)Nc1ccc([N+](=O)[O-])c(C(F)(F)F)c1 the outcome was “inactive”. With N#Cc1ccc(N(CC(N)=O)CC(F)(F)F)cc1C(F)(F)F the outcome was “inactive”. With COc1ccc(O)c(C(C)(C)C)c1 the outcome was “inactive”. In the case of CCSC(=O)N(CC)C1CCCCC1, the outcome is reported as “inactive”. With CCCCCCCCCC[N+](C)(C)CCCCCCCCCC the AC50 was 28 µM (active). For C[C@]12CCC(=O)C=C1CC[C@@H]1[C@@H]2CC[C@]2(C)C(=O)CC[C@@H]12, the outcome was “inactive”. For CCC(C)c1cc([N+](=O)[O-])cc([N+](=O)[O-])c1O (centres undefined), the AC50 was 2.91 µM (active). In the case of CO/C=C(/C(=O)OC)c1ccccc1COc1cccc(C(F)(F)F)n1, the outcome is reported as “inactive”. In the case of O=C(O)C(F)(F)C(F)(F)C(F)(F)C(F)(F)C(F)(F)C(F)(F)C(F)(F)C(F)(F)C(F)(F)F, the outcome is reported as “inactive”. In the case of NS(=O)(=O)C(F)(F)C(F)(F)C(F)(F)C(F)(F)C(F)(F)C(F)(F)C(F)(F)C(F)(F)F, the outcome is reported as “inactive”. With CC(c1ccc(O)cc1)(c1ccc(O)cc1)c1ccc(O)cc1 the outcome was “inactive”. With O=C(O)C(F)(F)C(F)(F)C(F)(F)C(F)(F)C(F)(F)C(F)(F)C(F)(F)C(F)(F)F the outcome was “inactive”. In the case of Oc1c(Cl)c(Cl)c(Cl)c(Cl)c1Cl, the AC50 is reported as 6.35 µM (active).
